# Measurements from PubChem BioAssay AID2322 (Broad Institute, 2010).
# Out of some 27,000 compounds screened, about 120 (0.44%) were called active. Shown is part of a subset that was picked to be rich in actives. Values without a mark were called inactive. Rule as the data show it: active = inhibition above about 20%; inconclusive = no clear call, values can overlap the other calls; inactive = below that.
# Target: Serine/threonine-protein kinase 33 (Homo sapiens) (UniProt Q9BYT3)
# Test: STK33 kinase inhibitors, primary screen, biochemical, luminescence, ADP-Glo, MBP substrate (AID 2322)
# Conditions: at 12.5 µM, stronger effect = higher value
# Serine/threonine-protein kinase 33 (Homo sapiens), sequence (Q9BYT3 whole entry, looked up): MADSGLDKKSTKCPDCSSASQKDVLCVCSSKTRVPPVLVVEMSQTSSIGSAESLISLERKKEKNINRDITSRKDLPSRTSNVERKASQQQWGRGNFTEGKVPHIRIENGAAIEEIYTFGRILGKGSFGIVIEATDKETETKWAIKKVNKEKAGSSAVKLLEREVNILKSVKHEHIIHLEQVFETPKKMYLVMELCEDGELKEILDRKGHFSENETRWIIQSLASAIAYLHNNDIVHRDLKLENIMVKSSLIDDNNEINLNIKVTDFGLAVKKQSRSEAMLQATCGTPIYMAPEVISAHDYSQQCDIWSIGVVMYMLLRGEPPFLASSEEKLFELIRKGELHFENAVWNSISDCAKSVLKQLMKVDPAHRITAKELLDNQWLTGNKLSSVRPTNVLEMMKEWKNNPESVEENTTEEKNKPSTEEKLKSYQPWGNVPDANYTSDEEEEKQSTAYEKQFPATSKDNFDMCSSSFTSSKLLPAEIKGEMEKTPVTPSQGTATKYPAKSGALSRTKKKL
row,Structure (SMILES),inhibition
1,Cc1cccc(C)c1NC(=O)CSc1nc(O)cc(=O)[nH]1,-1.7%
2,O=C(CC(NC1CCCC1)C(=O)O)Nc1cccc(Cl)c1 (stereo not given),-4.61%
3,CCn1c(SCC(=O)c2ccc(OC)cc2)nnc1-c1ccccc1F,-0.529%
4,O=C(Oc1ccccc1)c1cccc(COC(=O)c2cc3ccccc3oc2=O)c1,-1.52%
5,Cc1cc(C)cc(NC(=O)CSc2nnc(-c3ccncc3)n2-c2ccccc2)c1,-3.15%
6,COc1ccc(NC(=O)CN2CCN(S(=O)(=O)c3ccc4ccccc4c3)CC2)cc1,-0.51%
7,COc1ccc(/C=C/C(=O)O[C@@H]2[C@@H](OC(=O)/C=C/c3ccc(OC)cc3)[C@H](C)O[C@@H](O[C@H]3[C@@H]4C=CO[C@@H](O[C@@H]5O[C@H](CO)[C@@H](O)[C@H](O)[C@H]5O)[C@@H]4[C@@]4(CO)O[C@@H]34)[C@@H]2OC(C)=O)cc1,-0.911%
8,C[C@@H]1CCCCO[C@H](CN(C)C(=O)NC2CCCCC2)[C@@H](C)CN([C@H](C)CO)C(=O)c2cc(NS(=O)(=O)c3ccc(F)cc3)ccc2O1,-0.501%
9,O=C(CSc1nc2ccccc2s1)c1cc2ccccc2oc1=O,-1.09%
10,Cc1noc(C)c1NC(=O)Nc1ccc2c(c1)C(=O)N([C@H](C)CO)C[C@H](C)[C@@H](CN(C)Cc1ccc3c(c1)OCO3)OCCCC[C@@H](C)O2,-1.44%
11,COc1cc2c(cc1NC(=O)CN(C)S(=O)(=O)c1ccc(Br)cc1)oc1ccccc12,-2.44%
12,CCOC(=O)C(C)Sc1ncnc2c1sc1nc(N3CCOCC3)c3c(c12)CC(C)(C)OC3 (stereo not given),-0.767%
13,Cc1cc(C)c2oc(-c3cccc(NC(=O)COc4ccc(Br)cc4)c3C)nc2c1,5.61%
14,C[C@H](CO)N1C[C@H](C)[C@@H](CN(C)C(=O)C2CCCCC2)OCc2cnnn2CCCC1=O,0.882%
15,CCn1c(SCC(=O)Nc2cc(Cl)ccc2OC)nnc1-c1ccc(Br)cc1,1.48%
16,Cc1noc(C)c1S(=O)(=O)Nc1ccc2c(c1)CC(=O)N([C@@H](C)CO)C[C@H](C)[C@@H](CN(C)S(=O)(=O)c1cn(C)cn1)O2,1.65%
17,O=C1O[C@@H](c2ccccc2)[C@@H](c2ccccc2)N2[C@@H](c3ccccc3OCCO)[C@]3(C(=O)Nc4ccc(C#CC5(O)CCCCCC5)cc43)[C@@H](C(=O)N3CCN(c4ncccn4)CC3)[C@H]12,10.1%
18,Cc1cc(Cl)ccc1NC(=O)CN(c1ccc(Cl)c(Cl)c1)S(C)(=O)=O,-1.61%
19,S=c1cc(-c2ccccc2)oc(-c2ccccc2)c1,9.05%
20,C[C@@H]1CN([C@@H](C)CO)C(=O)CCCn2cc(nn2)CO[C@@H]1CN(C)S(=O)(=O)c1cccc(F)c1,-2.04%
21,O=C(CSc1nnc(-c2cccs2)n1-c1ccccc1Cl)Nc1cccc(C(=O)O)c1,-0.392%
22,COc1ccc(N(CC(=O)Nc2ccc(F)c(F)c2)S(C)(=O)=O)cc1OC,0.788%
23,COC(=O)c1cc(OC)c(OC)cc1NC(=O)COc1ccc(Cl)cc1,-1.45%
24,COc1ccc(C(C)=O)cc1CSc1nnc(-c2ccc(Br)cc2)n1-c1ccccc1,-0.65%
25,Cc1cc(C)cc(OCC(=O)Nc2cccc(-c3nnc(-c4ccccc4)o3)c2)c1,4.59%

row,Structure (SMILES),inhibition
1,COc1ccc(NC(=O)O[C@@H](c2ccc(OCCO)cc2)[C@@H](C)CCO)cc1,0.388%
2,O=C(CSc1nnc(-c2ccccc2)n1-c1ccc(Cl)cc1)Nc1ccc(Cl)cc1,-3.34%
3,Cc1ccc(CN(C)C[C@H]2OCc3cn(nn3)CCCC(=O)N([C@@H](C)CO)C[C@H]2C)cc1,3.49%
4,Cc1ccc(-c2nc(S(=O)(=O)c3ccc(Br)cc3)c(SCC(N)=O)o2)cc1,4.38%
5,CCOC(=O)c1c(NC(=O)CSc2ncn[nH]2)sc2c1CCC2,3.47%
6,COc1c(O)cc2oc(-c3ccc(O)c(O)c3)cc(=O)c2c1O,39.8% (active)
7,O=C(NCCCn1ccnc1)c1cc2c(s1)CCCC2,-4.73%
8,O=C1c2c(O)cc(O)cc2O[C@@H](c2ccc(O)cc2)[C@@H]1c1c(O)cc(O)c2c(=O)cc(-c3ccc(O)cc3)oc12,6.09%
9,C[C@@H]1CN([C@H](C)CO)C(=O)Cc2cc(NC(=O)Nc3ccc4c(c3)OCO4)ccc2O[C@@H]1CN(C)C(=O)Nc1ccccc1,0.707%
10,C[C@@H]1CN([C@H](C)CO)C(=O)Cc2cc(NS(C)(=O)=O)ccc2O[C@@H]1CN(C)C(=O)Nc1ccc2c(c1)OCO2,1.61%
11,COC(=O)c1cc(NC(=O)Cc2ccccc2[N+](=O)[O-])ccc1Cl,1.83%
12,C[C@H](CO)N1C[C@H](C)[C@H](CN(C)S(=O)(=O)c2cccc(F)c2)OCc2cnnn2CCCC1=O,1.75%
13,CS(=O)(=O)N(CC(=O)Nc1ccc(F)cc1F)c1cc(Cl)c(Cl)cc1Cl,-1.13%
14,COc1ccc(Cl)cc1N(CC(=O)Nc1ccc(Br)c(Cl)c1)S(C)(=O)=O,1.17%
15,COc1ccc(CCNC(=S)Nc2c(C)n(C)n(-c3ccccc3)c2=O)cc1OC,0.317%
16,CC(=O)OC[C@H]1O[C@@H](Oc2c(-c3ccc(O)c(O)c3)oc3cc(O)cc(O)c3c2=O)[C@H](O)[C@@H](O)[C@@H]1O,6.14%
17,C[C@H](CO)N1C[C@H](C)[C@@H](CN(C)S(=O)(=O)c2ccc(F)cc2)OCc2cnnn2CCCC1=O,3.05%
18,Cc1ccc2nc(-c3ccncc3)cc(C(=O)NCc3ccccn3)c2c1,-5.08%
19,CN(CC(=O)Nc1c(F)cccc1F)S(=O)(=O)c1ccc(Cl)cc1,0.176%
20,C[C@H](CO)N1C[C@H](C)[C@H](CN(C)C)Oc2ncc(/C=C/c3ccccc3)cc2C1=O,-3.66%
21,O=C(NCc1ccccn1)c1ccccc1C(=O)c1ccccc1,-3.58%
22,CC(C)CN1C(=O)[C@@]2(Cc3ccccc31)c1ccccc1C(=O)N(C1CCCCC1)[C@H]2c1ccc(CO)cc1,-0.707%
23,C=CCn1c2ccccc2c2nnc(SCC(=O)N3c4ccccc4Sc4ccccc43)nc21,-0.993%
24,COc1ccc(S(=O)(=O)Nc2ccc3c(c2)C(=O)N([C@H](C)CO)C[C@H](C)[C@@H](CN(C)Cc2ccc(-c4ccccc4)cc2)O3)cc1,2.44%
25,O=C(CSc1nnc(-c2ccccn2)n1-c1ccccc1)Nc1ccc2cn[nH]c2c1,0.339%
